Test results as given in PubChem BioAssay AID485270 (The Scripps Research Institute Molecular Screening Center, 2010).
Screen size: about 330,000 compounds; about 5,800 (1.8%) were called active. What follows is part of a selection rich in actives, with near analogues and random picks from the rest. Values without a mark were called inactive. Rule as the data show it: active = inhibition mostly above about 38% (no sharp cut-off); inactive = mostly below about 40%.

What follows are molecules tested against Orexin/Hypocretin receptor type 1 (Homo sapiens) (UniProt O43613) (assay: blocks the human orexin 1 receptor (AID 485270;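 also: 0% = agonist challenge alone and 100% = reference antagonist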)). Conditions: OX1R-expressing cells, FRET antagonist read-out; at 6.6 µM; stronger effect = higher value.
Chain of Orexin/Hypocretin receptor type 1 (Homo sapiens) (O43613 whole entry, looked up): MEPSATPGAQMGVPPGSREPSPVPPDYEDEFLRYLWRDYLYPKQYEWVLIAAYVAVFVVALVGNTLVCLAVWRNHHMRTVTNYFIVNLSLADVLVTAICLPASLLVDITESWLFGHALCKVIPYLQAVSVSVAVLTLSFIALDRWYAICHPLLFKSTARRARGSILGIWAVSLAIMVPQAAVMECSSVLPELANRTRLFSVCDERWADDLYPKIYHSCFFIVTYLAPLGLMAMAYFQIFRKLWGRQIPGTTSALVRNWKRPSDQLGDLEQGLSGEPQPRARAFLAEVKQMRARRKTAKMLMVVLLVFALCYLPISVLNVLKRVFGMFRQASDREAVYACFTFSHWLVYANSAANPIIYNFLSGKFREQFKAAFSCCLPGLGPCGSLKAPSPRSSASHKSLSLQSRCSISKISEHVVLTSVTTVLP

Row | SMILES | inhibition
1 | COc1ccc(CCn2c(NCCCN3CCOCC3)nc3c2c(=O)[nH]c(=O)n3C)cc1 | 101% (active)
2 | O=C(COC(=O)COc1ccccc1F)Nc1cccc(S(=O)(=O)N2CCCCC2)c1 | -4.71%
3 | COC(=O)c1sccc1NS(=O)(=O)c1ccc(F)cc1F | -2.44%
4 | C[C@@H]1CN([C@H](C)CO)C(=O)c2cc(NC(=O)NC3CCCCC3)ccc2O[C@H]1CN(C)S(C)(=O)=O | 0.78%
5 | Nc1c(-c2ccc(F)cc2)cnc2ncnn12 | 7.26%
6 | O=C(COC(=O)CSc1ccccc1)Nc1ccc(F)cc1F | 13.6%
7 | O=C(OCC(=O)N1CCCCC1)c1ccc(OC(F)(F)F)cc1 | 10.9%
8 | Cc1ccc(S(=O)(=O)N2[C@@H](c3ccc(Br)cc3)C(C(=O)O)=C[C@H]2CC2CCCC2)cc1 | 31.2%
9 | N#Cc1c(NCCO)ccc([N+](=O)[O-])c1NCCO | 49.8% (active)
10 | O=C(CN1C(=O)c2cccc3cccc1c23)Nc1ccccc1 | 26.3%
11 | c1ccc2sc(NN=C3CCCC3)nc2c1 | 3.98%
12 | COc1ccc(NC(=O)c2ccccc2[N+](=O)[O-])cc1OC | 10.8%
13 | CC1CCCCC1NC(=O)C1CCCN1S(=O)(=O)c1cccc2nsnc12 (configuration not stated) | 73.9% (active)
14 | COc1cc(C)ccc1OCC(=O)OCC(=O)c1ccc[nH]1 | 11.8%
15 | O=C(OC1CCOC1=O)c1ccc(-c2nc3ccccc3s2)s1 (configuration not stated) | 119% (active)
16 | C/C(N)=C(/C#N)C(=O)COC(=O)c1cc(-c2ccccc2)nc2ccc(Br)cc12 | 8.99%
17 | CCOc1ccccc1Nc1nnc(SCC(=O)NCC2CCCO2)s1 (configuration not stated) | 6.79%
18 | COc1cc(OC)cc(-c2cc3ccc(F)cc3cn2)c1 | 18.6%
19 | COc1ccc(-c2nc3cc(C)ccn3c2NC2CCCCC2)cc1SC1CCCCC1 | 11.5%
20 | Cc1cccc(C)c1OC(=O)CSc1nnc(-c2ccccc2)o1 | 27.6%
21 | Cc1ccc(C(=O)Nc2ccc3c(c2)OCCO3)cc1S(=O)(=O)N1CCOCC1 | 1.11%
22 | COc1ccc(-n2c(C)cc(C(=O)COC(=O)c3cc(OC)c(OC)cc3NC(=O)c3cccs3)c2C)cc1 | 1.91%
